This is an account of results in PubChem BioAssay AID590 (National Center for Advancing Translational Sciences (NCATS), 2007).

Among all 59,000 compounds or so, about 6,500 (11%) were called active. Not shown: some 15% with an inconclusive outcome. Rule as the data show it: active = max dye-equivalent concentration above about 10 nM; inconclusive = mostly about 1.1 nM to 9.6 nM; inactive = weaker than that. This excerpt belongs to a sample that is enriched for actives.

A short description of the assay: qHTS Assay for Spectroscopic Profiling in A350 Spectral Region. As to conditions: Compound autofluorescence, 340/450 nm, Alexa 350 dye-equivalents; active compounds read high. A general note: Quantitative high-throughput screening tests each substance at several concentrations.
For `CC1(C)Cc2cccc(OCC(=O)Nc3nccs3)c2O1`, the max dye-equivalent concentration result was “inactive”. As for `O=S(=O)(CCc1nc2ccccc2o1)c1ccc(Cl)cc1`, the max dye-equivalent concentration result is “inactive”. With `O=C1CC2(CCCCC2)Oc2ccc(OCC(=O)N3CCOCC3)cc21`, the max dye-equivalent concentration was 1100 nM (active). For the molecule `O=C(COc1ccccc1F)NC1CC1`, the max dye-equivalent concentration result was “inactive”.

With `Cc1ccc(NC(=O)CN2CCC3(O)CCCCC3C2c2ccc3c(c2)OCO3)c(C)c1` (stereo not drawn), the max dye-equivalent concentration entry was “inactive”.

Regarding `Cc1cc(C)nc(N(C#N)CC(=O)Nc2ccccc2)n1`, the max dye-equivalent concentration entry is “inactive”. On to `CC(=O)c1c(N)n(C)c(=O)n(C)c1=O`, for which the max dye-equivalent concentration result is “inactive”. `CCOC(=O)CSc1nnc(CNC(=O)c2ccco2)n1-c1ccc(F)cc1`: the max dye-equivalent concentration entry is “inactive”. Take `CN1C(=O)C[C@H](c2ccccc2)C1=O`: the max dye-equivalent concentration entry is “inactive”.

With `Cc1cc(C)n2nc(C(=O)Oc3ccc4c(c3)OCO4)nc2n1`, the max dye-equivalent concentration result is “inactive”. For `CCOc1ccc2[nH]c(=O)c(C(c3nnnn3CCOC)N3CCOCC3)cc2c1` (stereo not drawn) the value was 690 nM (active). `CCOC(=O)CNC(=O)c1nn(-c2cccc(OC)c2)c(=O)c2ccccc12`: the max dye-equivalent concentration entry was “inactive”.

As for `Cn1cc(-c2nc3cnc(N4CCNCC4)nc3n(CCc3ccccc3)c2=O)c2ccccc21`, the max dye-equivalent concentration result is “inactive”. The result for `O=C(Oc1ccc2c(c1)CN(Cc1ccccc1)CO2)c1ccccc1` reads “inactive”; that for `Cc1ccc(C(=O)CS(C)(=O)=O)cc1`, 19 nM (active); that for `COc1cc(OC)cc(-c2nc3nc(C)c(CCC(=O)NCc4ccco4)c(C)n3n2)c1`, “inactive”. For `Cc1cnc(CNc2ncncc2-c2ccccc2Cl)cn1` the value was “inactive”.

Take `COc1ccc(-c2nc(SCC(=O)N3CCOCC3)n[nH]2)cc1`: the max dye-equivalent concentration entry was “inactive”. Consider `Cn1c(/C(C#N)=C2/CCCCCN2)nc2ccccc21`, for which the max dye-equivalent concentration was 23 nM (active).

`CCOc1ccccc1Oc1cn[nH]c1-c1ccc(OC)cc1O`: the max dye-equivalent concentration entry was “inactive”. For `CN(CCc1ccccn1)S(=O)(=O)c1ccc2c3c(cccc13)C(=O)N2` the value was 790 nM (active). `Cc1cccn2c(=O)c3cc(C#N)c(=O)n(CCCN4CCOCC4)c3nc12`: the max dye-equivalent concentration was 12000 nM (active). `CCCC(=O)N(CCc1ccccc1)Cc1nc2ccccc2c(=O)[nH]1`: the max dye-equivalent concentration result was “inactive”. With `CCON=C1C(C)(C)C(C)(C)C(C)(C)C1(C)C`, the max dye-equivalent concentration entry is “inactive”. For `Cc1cc(C)n(-c2ccc(Cl)c(C(=O)O)n2)n1`, the max dye-equivalent concentration entry is “inactive”. Turning to `O=C(c1csnn1)N1CCC[C@@]2(CCN(c3cccc(-c4ccccc4)c3)C2)C1`, the max dye-equivalent concentration result was “inactive”. As for `COc1ccc(-c2cc3ccc(OCc4nn[nH]n4)cc3oc2=O)cc1`, the max dye-equivalent concentration is 11000 nM (active). As for `Cn1c(=O)[nH]c(=O)c2c1nc(N(CCO)Cc1ccccc1)n2Cc1ccccc1Cl`, the max dye-equivalent concentration result is “inactive”. Take `COc1ccc(OCc2cccc(C(=O)N3CCCC3)c2)cc1`: the max dye-equivalent concentration is 18 nM (active). Consider `CC1(C)CC(=O)c2sc(N)nc2C1`, for which the max dye-equivalent concentration entry was “inactive”. `COc1ccc(CNc2ncncc2-c2ccccc2OC)c(OC)c1`: the max dye-equivalent concentration entry was “inactive”. Take `CCC(C(=O)NC1CCCC1)N(C(=O)c1snc(C(N)=O)c1N)c1ccc2c(c1)OCCO2` (stereo not drawn): the max dye-equivalent concentration result was “inactive”.

For the molecule `CC(=O)N1CCN(c2ccc(NCc3ccc(C(C)C)cc3)cc2)CC1`, the max dye-equivalent concentration result is “inactive”. `N#Cc1cccc(NC(=O)CCC2CCCC2)c1`: the max dye-equivalent concentration result is “inactive”.

For the molecule `O=C1C2(c3ccccc3)CN(CCCO)CC1(c1ccccc1)CN(CCCO)C2`, the max dye-equivalent concentration result is “inactive”. For `CC(=O)N1CSCC1C(=O)O` (stereo not drawn) the value was “inactive”; for `CC1(C)CC(CCC(=O)Nc2ccccc2Cl)C(=O)O1` (stereo not drawn), “inactive”. As for `COc1ccc(N2C(=O)c3cccc4cccc(c34)C2=O)nn1`, the max dye-equivalent concentration was 160 nM (active). The result for `Cc1cc(C(=O)CC#N)c(C)n1CC(F)(F)F` reads “inactive”.

For `CCc1c(C)sc(NC(=O)c2ccc(Br)o2)c1C(=O)OC`, the max dye-equivalent concentration is 190 nM (active). For `N#CNC1=NCN(CCc2ccccc2)CN1`, the max dye-equivalent concentration entry was “inactive”. Consider `CCC(=O)Nc1cccc(NC(=O)c2cccnc2)c1`, for which the max dye-equivalent concentration result is “inactive”.

In the case of `c1ccc(CNc2ncncc2-c2cccnc2)cc1`, the max dye-equivalent concentration result is “inactive”. Consider `CCn1nnc(NC(=O)c2c(OC)cccc2OC)n1`, for which the max dye-equivalent concentration entry was “inactive”.

As to `Cc1ccc2c(NC(=O)C3CC3)cccc2n1`, the max dye-equivalent concentration result is “inactive”. On to `O=C(O)c1cccc(S(=O)(=O)NCCO)c1`, for which the max dye-equivalent concentration result is “inactive”. Turning to `COC(=O)c1ccc(CSc2ccccc2C)o1`, the max dye-equivalent concentration result is “inactive”. With `Cn1c(SCC(=O)Nc2cccc(NC(=O)c3cccs3)c2)nnc1-c1ccncc1`, the max dye-equivalent concentration result was “inactive”. For `COc1ccc(N2CCN(C(=O)CSc3ncnc4c3cnn4-c3ccc(OC)cc3)CC2)cc1` the value was “inactive”. Take `Cc1ccc(-c2noc(CN3CCN(Cc4ccccc4)CC3)n2)cc1`: the max dye-equivalent concentration entry is “inactive”.

In the case of `COc1ccc(CCNC(=O)CSc2nnc(-c3cccc(F)c3)o2)cc1OC`, the max dye-equivalent concentration result was “inactive”.

With `CCOc1ccccc1N=C1NC(=O)CS1`, the max dye-equivalent concentration result was “inactive”.

`CC(=O)c1ccc(NC(=O)N[C@@H](Cc2ccccc2)C(=O)O)cc1`: the max dye-equivalent concentration entry is “inactive”.
